Screening results: PubChem, National Center for Advancing Translational Sciences (NCATS)
TDP1 block – blocks human tyrosyl-DNA phosphodiesterase 1. actives 0.28% (n = 350,000). Potency, µM (doses to about 130 µM), hits mostly inhibitors. recombinant TDP1, AlphaScreen DNA substrate cleavage; also: nearly all actives have a fitted effect of over 40% in size
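Here, a 5' biotin and 3' phosphotyrosine-FITC DNA oligonucleotide reports Tdp1 activity: intact substrate bridges AlphaScreen beads, while cleavage leaves a 3' phosphate and drops signal. All incubations at room temperature.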
DT40 TDP1 no CPT – qHTS for Inhibitors of human tyrosyl-DNA phosphodiesterase 1 (TDP1): qHTS in cells in absence of CPT; DT40 Tdp1-/- hTDP1 cells, no CPT, ATP luminescence, 48 h; actives 15% (n = 420,000); Potency, µM (series often up to 46.2 µM), actives largely listed as inhibitors; AID 686978, 2013; also: nearly all actives have a fitted effect of over 55% in size
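Cells were dispensed at 400 per well, compounds added by pin tool, plates incubated ≥48 hr at 37 °C, then CellTiter-Glo added for 30 min at room temperature before luminescence reading. Line: DT40 Tdp1-/- complemented with hTDP1; camptothecin omitted.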
DT40 TDP1 CPT – growth inhibition of DT40 Tdp1-/-;hTDP1 cells with camptothecin (screen for TDP1 inhibitors) | actives 12% (n = 420,000) | AID 686979 | chicken DT40 Tdp1-/-;hTDP1 cells + 20 nM CPT, ATP luminescence, 48 h | Potency, µM (titrated, usually from 46.2 µM), most hits filed as inhibitors; also: nearly all actives have a fitted effect of over 55% in size
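Chicken DT40 Tdp1-/- cells stably complemented with human TDP1 were seeded at 400 cells/well in medium containing 20 nM camptothecin, exposed to pin-transferred compounds, and grown at 37 °C for at least 48 hr. Viability was read as ATP luminescence.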
VP16 counter – inhibits Gal4-VP16 luciferase reporter, ROR gamma counter-screen; Potency, µM (doses to about 53.6 µM), usual class: inhibitors; Drosophila S2 Gal4-VP16 UAS-luciferase, luminescence, 20 h; actives 3.5% (n = 310,000); AID 2546;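 also: Gal4-VP16 expression switched on by copper sulfate through the metallothionein promoter; nearly all actives have a fitted effect of over 50% in size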
RORg inh – ROR gamma (mouse) transcription inhibition; Potency, µM (titrated, usually from 53.6 µM), actives largely listed as inhibitors; Drosophila S2 Gal4-RORgamma UAS-luciferase reporter, 20 h; actives 5.4% (n = 310,000); also: nearly all actives have a fitted effect of over 60% in size
Target sequence (P51450 whole entry, looked up, the tested form may be a part): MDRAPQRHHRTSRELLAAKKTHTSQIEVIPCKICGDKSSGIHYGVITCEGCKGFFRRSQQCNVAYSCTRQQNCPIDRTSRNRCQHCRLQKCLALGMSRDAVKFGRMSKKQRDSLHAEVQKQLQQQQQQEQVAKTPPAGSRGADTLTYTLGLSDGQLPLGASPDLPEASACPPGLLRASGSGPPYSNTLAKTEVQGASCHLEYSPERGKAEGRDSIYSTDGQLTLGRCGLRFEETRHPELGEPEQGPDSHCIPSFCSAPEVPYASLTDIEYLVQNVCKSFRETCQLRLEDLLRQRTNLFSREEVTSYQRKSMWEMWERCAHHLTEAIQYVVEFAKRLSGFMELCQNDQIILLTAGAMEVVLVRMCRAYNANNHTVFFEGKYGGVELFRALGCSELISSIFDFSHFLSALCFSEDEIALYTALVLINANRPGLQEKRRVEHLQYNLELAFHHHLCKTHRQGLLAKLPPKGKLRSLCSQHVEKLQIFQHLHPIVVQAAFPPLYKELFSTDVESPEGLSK
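Drosophila S2 cells stably expressing Gal4-DBD/mouse RORγ fusion under metallothionein promoter plus UAS-luciferase; compound 1 h, then 700 uM CuSO4 induction for 20 h at ambient temperature; inhibition read as reduced luminescence.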
Large screens that a line does not name were inactive. This is a sample that favours compounds with a hit; in the whole collection about 19% have one here. Calls follow the shape of the dose curve; as a rule, active = well fitted curve in the direction sought with a large enough effect; inconclusive = small, poorly fitted or top-dose-only effect, or another doubt; inactive = no such curve, though single readings can be large; an effect the other way counts as inactive or inconclusive.

COc1ccccc1NC(=O)Nc1ccccc1Br	DT40 TDP1 no CPT inconclusive, DT40 TDP1 CPT 18µM
CCCCc1cc(=O)oc2c(C)c(OCC(=O)N3CCC(C(=O)O)(c4ccccc4)CC3)ccc12	none (no result: TDP1 block)
NC(CSC(c1ccccc1)(c1ccccc1)c1ccc2c(c1)OCO2)C(=O)O (configuration not stated)	DT40 TDP1 no CPT 7.3µM, DT40 TDP1 CPT inconclusive (no result: TDP1 block, VP16 counter, RORg inh)
Cc1cc(C)nc(NC(=S)Nc2ccccc2)n1	none
O=C(Cn1c(=O)n(-c2ccc(F)cc2)c(=O)c2sccc21)c1ccccc1	none
CC(Nc1nc(-c2ccc3c(c2)NC(=O)CO3)cs1)c1ccccc1 (configuration not stated)	DT40 TDP1 no CPT 26µM, DT40 TDP1 CPT 18µM, RORg inh inconclusive
CC(C)C[C@H]1CN=C(Nc2ccccc2)N1CC1CCCCCC1	DT40 TDP1 no CPT 20.6µM, DT40 TDP1 CPT inconclusive (no result: VP16 counter, RORg inh)
CCOc1ccccc1N(C)C(=O)C1CCCN(c2ncnc3c2nc2n3CCCCC2)C1 (configuration not stated)	none (no result: VP16 counter, RORg inh)
CCc1cc2cc(C)c(C)cc2nc1SCC(=O)NNC(=O)c1ccco1	RORg inh inconclusive
Cc1ccc(S(=O)(=O)N/N=C/c2cc([N+](=O)[O-])ccc2O)cc1[N+](=O)[O-]	none
O=C(CCCc1ccccc1)Nc1ccccc1[N+](=O)[O-]	DT40 TDP1 no CPT 21µM, DT40 TDP1 CPT 10µM (no result: TDP1 block)
O=C1NC2(CCCCCC2)C(=O)N1Cc1cccc(Cl)c1	none (no result: TDP1 block)
COc1ccc(NC(=O)Cn2c(SCc3ccc(F)cc3)nc3cccnc32)cc1OC	DT40 TDP1 no CPT 2.3µM, DT40 TDP1 CPT 3.7µM (no result: VP16 counter, RORg inh)
Cc1ccc2[nH]c3c(N4CCc5ccccc5C4)ncnc3c2c1	DT40 TDP1 no CPT 3.66µM, DT40 TDP1 CPT 2.91µM, VP16 counter 3.16µM, RORg inh inconclusive
COc1ccc(/C=N/NS(=O)(=O)c2ccccc2)cc1OS(=O)(=O)c1ccccc1	none
O=C(N/N=C/c1cccc2nccnc12)c1ccccc1O	DT40 TDP1 no CPT 3.3µM, DT40 TDP1 CPT 5.8µM, VP16 counter 3.2µM, RORg inh 2.5µM
COc1ccc(C(=O)Nc2nnc(C3=COCCO3)o2)cc1	VP16 counter 2µM, RORg inh 2.2µM
COc1ccc(C)cc1Cn1c(S(C)(=O)=O)nc2ccccc21	DT40 TDP1 no CPT 21µM, DT40 TDP1 CPT 16µM
COc1ccc(C(=O)N2c3nc(-c4ccco4)nn3C3(CCCCC3)[C@@H]3CCCC[C@@H]32)cc1OC	DT40 TDP1 no CPT inconclusive, DT40 TDP1 CPT 16.4µM (no result: VP16 counter, RORg inh)
Cc1ccc(Cl)cc1N1CCN(C(=O)CCC(=O)O)CC1	none
O=C1c2ccccc2NC(c2ccccc2OCc2ccccc2)N1Cc1ccco1 (configuration not stated)	DT40 TDP1 no CPT 10µM, DT40 TDP1 CPT 11.2µM (no result: VP16 counter, RORg inh)
O=C(CCN1CCCC1Cc1ccccc1)c1ccc2c(c1)OCCO2 (configuration not stated)	DT40 TDP1 no CPT 2.3µM, DT40 TDP1 CPT 2.6µM, VP16 counter 5.6µM, RORg inh 5µM
CC1CCCCN1c1nc(-c2ccncc2)nc2ccccc12 (configuration not stated)	DT40 TDP1 no CPT 18.4µM, DT40 TDP1 CPT inconclusive, RORg inh 11.2µM
CCc1c(C)nc2ncnn2c1N1CCCC(C(=O)Nc2ccc(NC(C)=O)cc2)C1 (configuration not stated)	none
CC(C)C(=O)N(Cc1cc2ccccc2[nH]c1=O)C(C)(C)C	DT40 TDP1 no CPT 20.6µM
CCOCCCn1c(=S)[nH]c2ncccc2c1=O	VP16 counter inconclusive, RORg inh 10µM
CCCCNc1nc2c(c(=O)n(C)c(=O)n2C)n1CC(O)COc1ccccc1C (configuration not stated)	DT40 TDP1 no CPT 18µM, DT40 TDP1 CPT 21µM (no result: TDP1 block, VP16 counter, RORg inh)
CCOc1ccc(CCNc2ccc3nnc(-c4ccccc4)n3n2)cc1OCC	DT40 TDP1 no CPT inconclusive, DT40 TDP1 CPT 16µM
CCCCOCCCNC(=O)C[C@@H]1C[C@@]2(C(=O)OCC)CCC=C2N(Cc2ccc3c(c2)OCO3)C1=O	DT40 TDP1 no CPT 16µM, DT40 TDP1 CPT 21µM (no result: TDP1 block, VP16 counter, RORg inh)
O=C1NC[C@H](c2ccccc2)OC(=O)[C@@H](Cc2ccc(F)cc2)CC/C=C/C[C@H]1CC(=O)N(CCO)Cc1ccccc1	DT40 TDP1 no CPT 12µM, DT40 TDP1 CPT 13µM (no result: VP16 counter, RORg inh)
O=C(Cc1csc(NC(=O)Nc2cccc(Cl)c2)n1)NC1CCCC1	DT40 TDP1 no CPT inconclusive, DT40 TDP1 CPT inconclusive (no result: VP16 counter, RORg inh)
COC(=O)c1sccc1NC(=O)CSc1ccccc1NC(=O)CNC(C)C	none
COc1ccc(C(CNC(=O)COc2ccccc2-c2ccccc2)N2CCOCC2)cc1 (configuration not stated)	DT40 TDP1 no CPT inconclusive, DT40 TDP1 CPT inconclusive
O=C(O)Cn1ncc2ccccc2c1=O	none
CC(C)C1CCN(C(=O)C2CCC(=O)N(CCc3ccc(Cl)cc3)C2)CC1 (configuration not stated)	DT40 TDP1 no CPT inconclusive, DT40 TDP1 CPT inconclusive
Cc1cc(C)c(S(=O)(=O)Nc2ccccc2-c2ccccc2)c(C)c1	DT40 TDP1 no CPT 21µM, DT40 TDP1 CPT inconclusive, VP16 counter inconclusive
CC(Sc1nnc(-c2ccccc2)c(-c2ccccc2)n1)C(=O)N1CCc2ccccc21 (configuration not stated)	DT40 TDP1 no CPT 16µM, DT40 TDP1 CPT inconclusive, VP16 counter 11µM, RORg inh 2.2µM
COC(=O)c1ccc(C2NC(=S)N(c3ccccc3)C(C)=C2C(=O)Nc2ccccc2OC)cc1 (configuration not stated)	DT40 TDP1 CPT inconclusive, VP16 counter inconclusive, RORg inh 10µM
CC1CCCC(C)N1CC(O)COC1CCC(C(C)(C)C)CC1 (configuration not stated)	DT40 TDP1 no CPT 21µM, DT40 TDP1 CPT 23µM (no result: TDP1 block)
NC(N)=Nc1nc2ccc([N+](=O)[O-])cc2[nH]1	DT40 TDP1 no CPT 29.1µM
CC1=C(C(=O)N2CCOCC2)CC(CC(=O)NCc2cccs2)C(=O)N1Cc1ccc(C(C)(C)C)cc1 (configuration not stated)	DT40 TDP1 no CPT inconclusive, DT40 TDP1 CPT 15µM (no result: TDP1 block, VP16 counter, RORg inh)
Cc1nn(-c2ccc(F)cc2)c(C)c1CNC(=O)c1ccc(-n2cc(NC(=O)c3ccoc3)cn2)cc1	DT40 TDP1 no CPT 11.6µM (no result: TDP1 block, VP16 counter, RORg inh)
COc1ccc(N2CCN(C(=O)CSc3nnc(-c4cccnc4)n3-c3ccccc3)CC2)cc1	none
CC1=C(C)CC(C(=O)NC2CCCC2)C(C(=O)O)C1 (configuration not stated)	none (no result: VP16 counter, RORg inh)
O=[N+]([O-])c1ccc2nc(CN3CCCCC3)[nH]c2c1	none
CCC(C)NC(=O)c1cc(OC)c(OC)c(OC)c1 (configuration not stated)	none
CN(C)c1ccc(CNC(=O)Cn2c(-c3cccs3)cc3cc(Cl)ccc32)cc1	DT40 TDP1 no CPT inconclusive, DT40 TDP1 CPT inconclusive (no result: VP16 counter, RORg inh)
COC(=O)c1ccccc1NC(=O)c1ccc2c(c1)CCN2S(=O)(=O)c1ccc(C)cc1	DT40 TDP1 no CPT inconclusive (no result: VP16 counter, RORg inh)
